# From PMC4336329 (PLoS ONE, 2015)
# About 14,000 (4.5%) of roughly 310,000 compounds showed an effect of 50% or more. Effects have a minus sign here. The sample holds strong results, similar compounds and a random draw of the others, so the mix is not that of the screen.
# Target: human ether-à-go-go-related gene (hERG) potassium channel (human, UniProt Q12809)
# Test: primary screen, population patch clamp on CHO cells stably expressing hERG; higher = less effect of the substance
# 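Also: peak tail current of the secondary pulse compared with the same well before compound.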
# human ether-à-go-go-related gene (hERG) potassium channel, sequence (Q12809 whole entry, looked up): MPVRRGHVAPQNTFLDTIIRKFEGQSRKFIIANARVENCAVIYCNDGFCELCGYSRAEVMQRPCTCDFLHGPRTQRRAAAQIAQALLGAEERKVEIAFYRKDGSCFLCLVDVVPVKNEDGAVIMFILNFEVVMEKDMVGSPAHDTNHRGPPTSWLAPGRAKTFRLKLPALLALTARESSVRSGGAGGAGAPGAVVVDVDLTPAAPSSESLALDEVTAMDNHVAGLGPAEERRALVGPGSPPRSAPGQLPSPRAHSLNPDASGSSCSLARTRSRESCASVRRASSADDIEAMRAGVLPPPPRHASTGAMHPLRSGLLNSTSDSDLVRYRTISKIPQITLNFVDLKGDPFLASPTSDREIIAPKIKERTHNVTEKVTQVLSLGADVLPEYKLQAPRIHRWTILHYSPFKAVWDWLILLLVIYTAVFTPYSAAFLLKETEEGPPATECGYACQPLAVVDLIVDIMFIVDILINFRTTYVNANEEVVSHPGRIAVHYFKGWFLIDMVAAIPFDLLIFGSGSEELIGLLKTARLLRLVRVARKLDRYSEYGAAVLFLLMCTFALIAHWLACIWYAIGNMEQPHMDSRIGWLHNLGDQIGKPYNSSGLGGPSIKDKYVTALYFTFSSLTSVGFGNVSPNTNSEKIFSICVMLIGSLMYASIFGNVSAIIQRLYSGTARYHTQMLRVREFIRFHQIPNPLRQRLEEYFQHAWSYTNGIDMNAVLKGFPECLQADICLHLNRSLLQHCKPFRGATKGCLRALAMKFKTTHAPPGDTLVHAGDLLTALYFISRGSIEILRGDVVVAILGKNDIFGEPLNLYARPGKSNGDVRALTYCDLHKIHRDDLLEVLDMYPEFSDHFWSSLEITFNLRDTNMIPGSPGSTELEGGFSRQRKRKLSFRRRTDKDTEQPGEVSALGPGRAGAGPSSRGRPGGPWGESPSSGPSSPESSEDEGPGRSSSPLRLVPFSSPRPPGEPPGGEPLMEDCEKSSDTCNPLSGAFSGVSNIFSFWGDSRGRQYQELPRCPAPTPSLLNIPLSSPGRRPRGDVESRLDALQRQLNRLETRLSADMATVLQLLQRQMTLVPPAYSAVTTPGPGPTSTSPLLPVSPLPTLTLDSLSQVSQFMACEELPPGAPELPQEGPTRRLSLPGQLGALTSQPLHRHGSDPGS
row,Compound,"hERG current change (%, negative = inhibition) at 10uM [%]"
1,O=C(/C=C/c1ccc(Cl)cc1)Nc1ccccc1N1CCOCC1,2.84
2,COc1ccc(CNCc2cc3c(cc2[N+](=O)[O-])OCO3)cc1.O=C(O)C(=O)O,-40.8
3,O=C(NCCc1ccc(Cl)cc1)C1CCCN(S(=O)(=O)N2CCCCCC2)C1 (stereo not shown),-18.7
4,c1cc(-c2ccncc2)ccn1,20.9
5,CN1CCC(OC(=O)c2cc3cc(Cl)cc(Cl)c3oc2=O)CC1,-17.8
6,CCOC(=O)c1sc(NC(=O)CCN2CCC(C)CC2)c(C(=O)OCC)c1C,9
7,COc1cccc(CC2(CO)CCCN(Cc3ccc4c(c3)OCCO4)C2)c1 (stereo not shown),-58.5
8,COc1ccc(/C=N/NC(=O)c2ccccc2)cc1OS(=O)(=O)c1ccccc1,-3.53
9,CN(C(=O)CSc1ncc(C(F)(F)F)cc1Cl)c1c(N)n(Cc2ccccc2)c(=O)[nH]c1=O,8.25
10,COCCNC(=S)N1CCC(c2nc(-c3ccc(F)cc3)no2)CC1,-18.9
11,CCOC(=O)C1=C(C)Nc2ccccc2N/C1=N\S(=O)(=O)c1ccc(Cl)cc1,-7.32
12,COc1ccccc1C(=O)NCc1ccccn1,18.4
13,CCOC(=O)C1CCCN(Cc2ccccc2Cl)C1 (stereo not shown),-3.88
14,Cc1cccc(C(=O)NC2CC3CCCC(C2)N3Cc2ccccc2)c1 (stereo not shown),-40.9
15,COc1ccc(NC(=O)N(Cc2cc3cc(OC)ccc3[nH]c2=O)CC2CCCO2)cc1 (stereo not shown),-31.6
16,CCn1c(SCC(=O)N2c3ccccc3CC2C)nnc1-c1ccco1 (stereo not shown),-17.6
17,O=C(NCc1ccc2c(c1)OCO2)Nc1ccc([N+](=O)[O-])cc1,21.1
18,COc1ccc(-c2nc3cnccn3c2Nc2ccc3c(c2)OCO3)cc1,-52.7
19,CCN1CCN(C(=O)C2CCCN(c3ncnc4c3nc3n4CCCCC3)C2)CC1 (stereo not shown),11.6
20,Cc1ccc(-c2nc(N/N=C/c3ccncc3)c3ccccc3n2)cc1,3.06
21,COc1ccc(CCN2CCCC(CN(C)Cc3cc(OC)ccc3OC)C2)cc1 (stereo not shown),-69.1

row,Compound,"hERG current change (%, negative = inhibition) at 10uM [%]"
1,Cn1nc([N+](=O)[O-])nc1N1CCOCC1,23.7
2,COC(=O)C1CN(C(=O)C(C)Oc2cccc(C)c2C)c2ccccc2O1 (stereo not shown),-8.63
3,CCOC(=O)C1(Cc2ccccc2C(F)(F)F)CCN(CC(O)CO)CC1 (stereo not shown),-3.71
4,O=C(Cc1ccc([N+](=O)[O-])cc1)N1CCN(c2ccc([N+](=O)[O-])cc2)CC1,-73.7
5,CCCCCOc1ccc(NC(=O)CSc2cccc3cccnc23)cc1,18.8
6,COCC(C)OC(=O)C(C#N)c1nc2ccccc2nc1N1CCN(Cc2ccccc2)CC1 (stereo not shown),-31
7,CNS(=O)(=O)c1cccc(C(=O)NCC2(N3CCCCC3)CCCCC2)c1,-18.3
8,Cc1cc(C)cc(C(=O)Nc2ccncc2)c1,7.83
9,CCCCc1c(C)nc2ccccc2c1SCCC#N,-50.6
10,Cl.O=C1CC2(CCCC2)CC(=O)N1CCCCN1CCN(c2ncccn2)CC1,-35.9
11,COc1ccc2cc3cc(C(=O)NCCN4CCc5ccccc5C4)sc3nc2c1,-32.9
12,CC(C)(C)NC(=O)CCN(/N=C/c1ccccc1F)C1=NS(=O)(=O)c2ccccc21,15.7
13,Cl.Oc1cccc(Nc2nc(NCC3CCCO3)c3ccccc3n2)c1 (stereo not shown),-61.4
14,CCOC(=O)C1CCCN(C(=O)C2CCN(c3nnc(-n4cccc4)s3)CC2)C1 (stereo not shown),-48.6
15,COc1ccc(NC(=O)c2ccc(-c3nn(C)c(=O)c4ccccc34)cc2)cc1C(N)=O,6.4
16,CCN(CC)S(=O)(=O)c1ccc2c(c1)c(=O)c(C(=O)NCCc1ccccc1)cn2C,-0.204
17,Cc1ccc(C)c(NC(=S)NCc2ccccc2)c1,13.8
18,Cc1nc(N2CCN(Cc3ccccc3)CC2)nc2c1C(=O)CC(C)C2 (stereo not shown),-5.32
19,Cc1cc(C)n2cc(CSc3ncn[nH]3)nc2n1,0.809
20,N#Cc1cnn2c(-c3cccc(C(F)(F)F)c3)ccnc12,-52.8
21,CCOc1ccc(Cl)cc1S(=O)(=O)N1CCC(C(=O)NCC2CCCO2)CC1 (stereo not shown),-2.63

row,Compound,"hERG current change (%, negative = inhibition) at 10uM [%]"
1,COc1ccc(CSc2nc(N3CCOCC3)c3c(c2C#N)CC(C)(C)OC3)cc1,-14.5
2,CCCCOc1ccc(C(=O)NCC(=O)N(C)CC(=O)Nc2ccc(N3CCOCC3)cc2)cc1,-27.4
3,COCc1ccc(CN2CCCC(C(=O)c3sccc3C)C2)o1 (stereo not shown),5.56
4,Cc1cccc2cc(CN(CC3CCCO3)C(=S)Nc3ccccc3)c(=O)[nH]c12 (stereo not shown),2.39
5,O=C(CCNS(=O)(=O)c1ccccc1C(F)(F)F)N1CCN(c2ccccc2O)CC1,-26.9
6,O=C(Oc1ccc2ccc(=O)oc2c1)c1ccccc1,14.2
7,COCOc1cc(O)c(C(=O)/C=C/c2ccccc2)c(OCOC)c1,4.67
8,O=C(CCc1ccccc1)Nc1ccc(S(=O)(=O)N2CCOCC2)cc1,-28.1
9,COCCn1c(SCC(=O)N2CCCCC2)nc2c([nH]c3ccccc32)c1=O,-20.5
10,Nc1nc(NC(=O)/C=C\C(=O)O)nn1-c1ccccc1,27.8
11,CCOC(=O)c1cn(Cc2ccccc2)nc1-c1ccccc1,-8.37
12,O=C(OC(C(=O)Nc1ccc([N+](=O)[O-])cc1Br)c1ccccc1)c1ccccc1 (stereo not shown),5.91
13,CC1CCCN(CCOCCOc2ccccc2-c2ccccc2)C1.O=C(O)C(=O)O (stereo not shown),-72.9
14,CCOc1ccc(NC(=O)CN(C)C(=O)Cc2c(C)nc3ccccc3c2C)cc1OCC,-47
15,COc1ccc2c(=O)c3c(=O)n(Cc4ccco4)c(-c4ccccc4)nc3oc2c1,-32.2
16,O=C(Nc1ccccc1SCC1CSc2nc3ccccc3c(=O)n21)c1ccccc1Cl (stereo not shown),-70.5
17,CCCCC1=CC2=CC(=O)C(C)(OC(=O)CC)C(=O)C2=CN1CCCCO (stereo not shown),0.395
18,Cc1ccc(CN2CCC(c3cc(-c4ccc(Cl)cc4)n[nH]3)CC2)cc1,-78.8
19,CCOC(=O)c1c(NC(=O)CN2CCN(C)CC2)sc(C(=O)Nc2ccccc2)c1C,-58.9
20,CC(=O)N1CCN(c2nc3ccc(Br)cc3s2)CC1,-49.4
21,COc1cc(/C=N/N2CCN(c3ccc(Cl)cc3)CC2)cc(OC)c1OC(C)=O,9.63

row,Compound,"hERG current change (%, negative = inhibition) at 10uM [%]"
1,O=S(=O)(/C=C/c1ccccc1)N1CCN(c2ccccc2)CC1,-2.08
2,C=CCNCCOCCOc1ccc(Cl)cc1C(C)(C)C.O=C(O)C(=O)O,11.2
3,O=C(CSc1nc(CCC2CCCC2)nc2ccccc12)NCc1ccc2c(c1)OCO2,15
4,O=C(Nc1cc(S(=O)(=O)N2CCOCC2)ccc1N1CCOCC1)C1CCCO1 (stereo not shown),-3.99
5,N#CC1(NC(=O)CSc2nnc(-c3ccccc3F)o2)CCCCC1,-13.1
6,CCOc1cccc2sc(N(CCCN(C)C)C(=O)c3ccc(S(=O)(=O)N(C)Cc4ccccc4)cc3)nc12.Cl,-40.4
7,Cc1cc2c(cc1C)NC(=O)CC(C(F)(F)C(F)(F)C(F)(F)F)=N2,9.6
8,Clc1ccc(-c2nnc3sc(Cc4cccs4)nn23)cc1,4.77
9,Cl.c1ccc(CCn2nnnc2CN2CCN(C3CCCC3)CC2)cc1,-3.4
10,O=C(CN1CCC(n2cnc3cc(F)ccc32)CC1)Nc1ccccc1Br,-87.8
11,Cc1nn(Cc2ccccc2)c(C)c1C(=O)N1CCN(S(=O)(=O)/C=C/c2ccccc2)CC1,-24.8
12,Cc1ccc(C)c(OCC(O)CN2CCc3ccccc3C2)c1C.Cl (stereo not shown),-65.3
13,Cc1ccc(-n2c(=O)cc(N3CC(C)CC(C)C3)[nH]c2=O)cc1 (stereo not shown),23.7
14,Brc1ccc2c(c1)OCCOCCOCCOCCOCCO2,-76.4
15,Cc1nn(C)cc1[C@@H]1C[C@H]2CN(Cc3cccc(Cl)c3)C(=O)[C@]23CCCN13,-36.8
16,CCn1ncc(S(=O)(=O)Nc2cccnc2)c1C,5.02
17,Cc1nc2c(o1)CCc1ccccc1C2N1CCN(C)CC1.O=C(O)/C=C/C(=O)O (stereo not shown),-5.58
18,Cc1ccc(N2CC(C(=O)NC3CC3)CC2=O)cc1Cl (stereo not shown),10
19,CSCCC(NS(=O)(=O)c1ccccc1)C(=O)OCc1cc(=O)oc2cc(O)ccc12 (stereo not shown),-57.3
